# Experimental data reported in PubChem BioAssay AID588342 (National Center for Advancing Translational Sciences (NCATS), 2011).
# Among all 360,000 compounds or so, about 25,000 (6.9%) were called active. About 9% were inconclusive and are not listed. Calls follow the shape of the dose curve; as a rule, active = well fitted inhibition curve with a large enough effect; inconclusive = small, poorly fitted or top-dose-only effect; inactive = flat fitted curve, though single readings scatter. The entries come from a sample that favours actives as a whole.
# Target: Luciferin 4-monooxygenase (Photinus pyralis) (UniProt P08659)
# Sequence (P08659 whole entry, looked up): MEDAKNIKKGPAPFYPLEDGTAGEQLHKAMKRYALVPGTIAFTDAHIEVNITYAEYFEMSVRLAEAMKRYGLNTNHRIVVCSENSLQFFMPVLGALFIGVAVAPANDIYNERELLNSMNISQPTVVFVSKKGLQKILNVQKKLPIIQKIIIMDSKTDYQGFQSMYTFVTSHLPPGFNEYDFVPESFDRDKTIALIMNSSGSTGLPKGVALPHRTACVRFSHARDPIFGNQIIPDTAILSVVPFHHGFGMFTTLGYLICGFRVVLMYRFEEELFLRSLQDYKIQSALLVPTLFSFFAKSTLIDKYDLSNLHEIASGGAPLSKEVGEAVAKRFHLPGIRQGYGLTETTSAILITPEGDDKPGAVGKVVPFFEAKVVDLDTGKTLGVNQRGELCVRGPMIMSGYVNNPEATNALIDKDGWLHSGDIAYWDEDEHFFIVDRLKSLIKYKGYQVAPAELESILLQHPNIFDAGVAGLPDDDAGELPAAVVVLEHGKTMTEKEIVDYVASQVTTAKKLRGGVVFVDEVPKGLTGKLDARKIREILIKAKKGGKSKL
# Experiment: qHTS profiling assay for firefly luciferase inhibitor/activator using purifed enzyme and Km concentrations of substrates (counterscreen for miR-21 project); also: nearly all actives have a fitted effect of over 55% in size;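 as to activity change, negative = inhibition: plate controls were vehicle for no effect and reference inhibitor for full effect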
# Settings: purified FLuc, luminescence inhibition; series mostly up to 57.5 µM; activity change, negative = inhibition: at the top concentration
# Excerpt: MLPCN Grant: 1 R21 NS059478-01 (miR-21 grant) Assay Provider: NCGC NCGC Assay Overview: Firefly (Photinus pyralis) luciferase is one of the most commonly used transcriptional reporters for a number of reasons. It is considered one of the more dynamically responsive reporters -that is, responsive to changes in reporter transcription - as it requires no post-translational modifications and is enzymatically active directly after protein synthesis (Wood, 1998). Additionally, the half-life of the luciferase protein is short relative to other reporter-gene products (Wood, 1995). Whereas reporters with long half-lives potentially allow for increased signal due to accumulation of reporter-gene product, once accumulated in the cell, dynamic changes in reporter-gene expression may be difficult to detect(Fan and Wood, 2007; Almond et al., 2004). It has been shown that wild-type P. pyralis luciferase has a half-life of approximately […] hours in mammalian cells (Thompson et al., 1991). Firefly luciferase reporter-gene assays are also generally considered one of the most sensitive assay types (Wood, 1995; Wood, 1998). Although light produced in a bioluminescence reaction is of lower intensity than that produced during fluorescence emission, this is offset by little to no background light inherent to luminescent assays. Thus the luciferase reporter can be expressed at much lower levels than fluorescent proteins while still providing robust signal. # However, it was initially observed, in 1991, by Thompson et al., that compounds that resemble the substrates of firefly luciferase (FLuc) can act as competitive inhibitors of the enzyme, and that these compounds, upon interaction with luciferase in the cell, can actually stabilize the protein and increase its half-life. Accumulated intracellular FLuc protein can be measured as an increase in luminescence signal, upon addition of detection reagents (which contain high concentrations of FLuc substrates) commonly used in high-throughput screening. In cell-based reporter gene assays that use FLuc as the reporter gene to quantitate the potential influence of a given compound against the target biology, this apparent increase in luminescence can mistakenly be interpreted as identification of a compound that is active against the target of interest. This is the case for the miR-21 FLuc reporter gene assay used to identify inhibitors of the miR-21 pathway (PubChem AID 2289) - compounds of interest will inhibit miR-21 biogenesis/expression or activity, and are identified by causing an increase in luminescence, due to increased FLuc translation. However, FLuc inhibitory compounds that stabilize the FLuc protein will give an identical read-out, making it difficult to distinguish compounds that are active against the target from those active against FLuc. Previous profiling work to determine the prevalence of compounds that affect FLuc enzymatic activity (PubChem AID 411) identified that ~3% of the MLSMR library (then at ~72K) inhibited FLuc. […] Since the MLSMR had grown to ~350K compounds, and since it was expected that a significant percentage of compounds found active in the miR-21 FLuc assay would be FLuc inhibitors, the library was screened for activity against FLuc using a biochemical assay of purified FLuc and KM concentrations of FLuc substrates (D-luciferin and ATP).
# NCGC Assay Protocol Summary: Reagents: 50mM Tris acetate, pH 7.5; 10mM Mg acetate; 10uM D-luciferin (Sigma #L9504); 10uM ATP; 0.01% Tween-20; 0.05% BSA; 10nM P. pyralis luciferase (Sigma #L9506) Control compounds used were two known firefly luciferase inhibitors (compounds (2) and (5) in Auld et al., 2010), and DMSO. […]
SMILES,"activity change, negative = inhibition",Potency
CCC(CC)c1nnc(NC(=O)/C=C/c2ccco2)s1,2.36% (inactive),–
O=C1Cc2cc(S(=O)(=O)Nc3cccc(F)c3)ccc2N1,4.22% (inactive),–
O=c1c(NCc2cccs2)nccn1-c1ccccc1,-13.3% (inactive),–
COc1cc(/C=C2/C(=O)NN(c3ccc(F)cc3)C2=O)cc([N+](=O)[O-])c1O,–,26.9 µM (active)
CCCOc1ccc(C(=O)Nc2ccc3oc(-c4cccc(Cl)c4Cl)nc3c2)cc1,-4.27% (inactive),–
COc1cc(NC(=O)c2ccc3c(c2)OCO3)ccc1NC(=O)c1cccs1,–,10.7 µM (active)
O=C(N/N=C/c1ccc(OCC2COCCO2)cc1)c1ccc(Br)cc1 (centres undefined),-3.87% (inactive),–
NC(=O)c1c(Nc2nc3c(F)cccc3s2)sc2c1CCCC2,-11.7% (inactive),–
Oc1ccc(/C=N/N(Cc2ccccc2)c2ccccc2)cc1,-17.6% (inactive),–
O=C(NCCNc1ccc([N+](=O)[O-])cc1Cl)c1ccccc1F,-29% (inactive),–
Cn1c(-c2ccc(C(F)(F)F)cc2)cc2onc(-c3ccccc3)c2c1=O,–,0.536 µM (active)
CC1(c2nnc(Cc3ccccc3)o2)CC(c2ccccc2F)=NO1 (centres undefined),3.85% (inactive),–
O=C(CN1C(=O)NC2(CCOc3ccccc32)C1=O)NCc1ccc(F)cc1 (centres undefined),-2.17% (inactive),–
COc1ccc(COCC(O)CN2CCC(C(N)=O)CC2)cc1 (centres undefined),-1.2% (inactive),–
CCc1cccc(NC(=O)Cn2nc(CC)n3c(cc4cc(C)ccc43)c2=O)c1,4.75% (inactive),–
COc1cc(C(C)=O)ccc1OC(=O)CN1C(=O)c2ccccc2C1=O,-1.95% (inactive),–
Cc1occc1C(=O)Nc1nnc(-c2ccncc2)s1,-0.684% [at 2.3 µM] (inactive),–
CCN(CC)c1ccc2cc(C(N)=O)/c(=N\NC(=O)c3ccncc3)oc2c1,–,16.9 µM (active)
Cc1ccccc1Cn1nc(C)c(NC(=O)c2cc(-c3ccc(F)cc3)on2)c1C,3.35% (inactive),–
CCCc1cc(=O)n2[nH]c(C)c(-c3ccc(Cl)cc3)c2n1,-2.04% (inactive),–
Cc1c(C)n2c(SCC(=O)N3CCCC3)nnc2[nH]c1=O,-1.87% (inactive),–
COc1ccc(NC(=O)C2COc3ccccc3O2)cc1 (centres undefined),–,16.9 µM (active)
O=C(O[C@H]1[C@H](Cc2ccccc2)NS(=O)(=O)[C@H]2C[C@@H]3C=C[C@]12O3)c1ccc([N+](=O)[O-])cc1,4.04% (inactive),–
O=C(N/N=C/c1ccco1)c1ccc(NC(=O)C2CC2)cc1,-5.08% (inactive),–
CCN(CCCNC(=O)c1cc2c(=O)n(CC)c3ccccc3c2s1)Cc1ccccc1,6.98% (inactive),–

SMILES,"activity change, negative = inhibition",Potency
O=C(CN1CCCCCC1)Nc1ccc(Cl)cc1F,-8.38% (inactive),–
O=C(Nc1ccccc1Cl)O/N=C(/c1ccccc1)c1ccccn1,-8.09% (inactive),–
Cc1cccc(C(C)C)c1NC(=O)C(NS(=O)(=O)c1cccc2nsnc12)c1ccccc1 (centres undefined),-2.84% (inactive),–
COc1cc(C(=O)NCC2(c3ccccc3)CCCC2)ccc1OC(C)C,0.624% (inactive),–
O=[N+]([O-])c1ccc(S(=O)(=O)Nc2cccc(-c3ccc(N4CCCC4)nn3)c2)cc1,–,12 µM (active)
CO/N=C/CC(=O)c1ccc(OC)cc1,-0.488% (inactive),–
COc1cccc(CNC(=O)CCc2nc(-c3ccc(C)cc3)no2)c1,1.48% (inactive),–
Cc1ccc(NC(=O)CCCNC(=O)c2ccc(Cl)cc2)cc1S(=O)(=O)N1CCCCC1,-1.07% (inactive),–
O=S1(=O)C=C(SCCN2CCCC2)c2ccccc21,-2.28% (inactive),–
CCCn1c(C(O)c2ccc(OCC)cc2)nc2ccccc21 (centres undefined),4.37% (inactive),–
c1ccc2[nH]c(-c3nc4ccccc4[nH]3)nc2c1,–,2.13 µM (active)
Cc1cc(N/N=C\c2ccc(Br)cc2)nc(-n2nc(C)cc2C)n1,-0.864% (inactive),–
COc1ccc(-c2noc(-c3cccc(OC)c3OC)n2)cc1OC,–,2.39 µM (active)
COC(=O)c1cnc(N2CCN(c3ccccc3OC)CC2)c2ccccc12,2.92% (inactive),–
COc1ccc2c(c1)C=C(C(=O)NCc1cc(Br)ccc1OC)CO2,-6.57% (inactive),–
COc1ccccc1-c1cc(C(=O)N2CCCCC2)no1,–,5.36 µM (active)
CCOC(=O)c1cc2c(nc1NC(=S)Nc1ccccc1)CC(C)(CC)OC2 (centres undefined),1.94% (inactive),–
Cc1ccc(-c2csc(-c3c[nH]c4ccccc34)n2)cc1,–,12 µM (active)
O=C(CC1N=C2c3ccccc3N=C(SCc3cccc(Cl)c3)N2C1=O)NCc1ccc2c(c1)OCO2 (centres undefined),-9.72% (inactive),–
CN1CCN(C2(CNC(=O)COc3ccc(C(C)(C)C)cc3)CCCCC2)CC1,-0.665% (inactive),–
CC(C)c1nc2cc(C(=O)NC(C)c3cnn(C)c3)ccc2o1 (centres undefined),-4.31% (inactive),–
COc1ccccc1CN1CCC(CNC(=O)c2cnn(-c3ccccc3Cl)c2C2CCN(C(=O)OC(C)(C)C)CC2)CC1,-1.99% (inactive),–
CCN(CC)C(=O)Oc1ccc(OC(=O)N(CC)CC)cc1,0.534% (inactive),–
O=C(COc1ccccc1Cl)N1CCCCCCC1,3.49% (inactive),–
COCCNC(=O)CSc1nc(-c2ccccc2)[nH]c1-c1ccc(C)cc1,-6.21% (inactive),–

SMILES,"activity change, negative = inhibition",Potency
COc1ccc(-c2noc(CCC(=O)N(C)c3ccccc3C)n2)cc1,-2% (inactive),–
Cc1nc(Nc2ccccc2F)c2nnn(Cc3ccccc3Cl)c2n1,-4.09% (inactive),–
Nc1cccc(CCc2nc3ccccc3[nH]2)c1,-21.6% (inactive),–
Cc1ccc(C)c(CN2C(=O)c3ccccc3S(=O)c3ccc(C(=O)N4CCOCC4)cc32)c1 (centres undefined),-4.41% (inactive),–
O=C(C1CCCN(S(=O)(=O)c2cccc3nonc23)C1)N1CCN(c2ccccc2F)CC1 (centres undefined),-8.46% (inactive),–
Cc1ccc(NC(=O)C2CCN(S(=O)(=O)c3cc(-c4noc(C)n4)ccc3C)CC2)c(C)c1,-1.93% (inactive),–
Cc1nn(C)cc1/C=N/NC(=O)c1sc2ccccc2c1Cl,–,26.9 µM (active)
CC(=O)c1ccc(S(=O)(=O)Nc2ccc(-c3ccc4nncn4n3)cc2)cc1,6.25% (inactive),–
O=C(COC(=O)c1cc(S(=O)(=O)N2CCOCC2)ccc1Cl)NCCc1ccccc1,4.26% (inactive),–
CC(C)(C)OC(=O)N1CCC(C(=O)NNC(=O)c2ccc(Cl)cc2Cl)CC1,-9.56% (inactive),–
CC1(C)N=C(SCc2ccccc2Cl)c2ccccc2N1,-13.1% (inactive),–
Cc1cccc(NC(=O)c2sc3nc(N4CCOCC4)c4c(c3c2N)CCCC4)c1,-18% (inactive),–
COc1ccccc1-c1sc2ccccc2c1-c1ccc(Br)nc1,4.94% (inactive),–
COc1ccc(-c2c(C)nn3c(N4CCC(C(=O)NCCC(C)C)CC4)cc(C)nc23)cc1OC,0.887% (inactive),–
COc1cccc(C(=O)Nc2ccc3nc4n(c(=O)c3c2)CCCCC4)c1,–,16.9 µM (active)
Cc1cc(NC(=O)c2ccco2)c(=O)n(Cc2c(F)cccc2Cl)c1,-4.61% (inactive),–
CC1=Nc2cc(C(=O)N3CCC(C)CC3)ccc2Sc2ccc(Cl)cc21,2.21% (inactive),–
COc1ccc(Cl)cc1NC(=O)CSc1nc2ccccc2c2nc(-c3ccccc3)nn12,-0.248% (inactive),–
Cc1ccc(OCC(=O)Nc2ccc(NC(=O)c3cccs3)cc2)c(C)c1,-0.406% (inactive),–
CSc1cc(C)n(-c2ccccc2C)c(=S)c1C(C)=O,-0.379% (inactive),–
COc1ccc(/C(N)=N/OC(=O)Oc2ccccc2)cc1,-11.7% (inactive),–
Cc1nn2c(=O)cc(COC(=O)CNC(=O)c3ccc(F)cc3)nc2s1,2.08% (inactive),–
O=C(Nc1cccc2ccccc12)c1onc2c1CCCC2,–,8.49 µM (active)
CN(C(=O)CSc1nnc(Nc2ccccc2)s1)C1CCS(=O)(=O)C1 (centres undefined),–,16.9 µM (active)
C/C(=C\C(=O)c1ccc(Br)cc1)N1CCCCC1,–,15.1 µM (active)

SMILES,"activity change, negative = inhibition",Potency
COC(=O)CSc1nc2ccccc2c(=O)n1Cc1ccccc1,5.35% (inactive),–
COc1ccc(S(=O)(=O)Nc2ccccc2C(=O)N2CCCC2)cc1C,-1.28% (inactive),–
CN(C)CCn1c2c(c(SCC(=O)NCc3ccccc3)nc1=O)CCC2,-2.52% (inactive),–
Cc1c(C(=O)N/N=C/c2ccccc2)[nH]c2c([N+](=O)[O-])cccc12,3.01% (inactive),–
COC(=O)C1=C(C)N(c2ccc(Br)cc2)C(=O)/C1=C\c1ccco1,-2.45% (inactive),–
CN(CC(=O)Nc1ccc(OC(F)(F)F)cc1)C(=O)C1CCC1,-4% (inactive),–
CCOc1ccccc1NC(=O)C1=C(C)Nc2ncnn2C1c1ccc(NC(C)=O)cc1 (centres undefined),-2.67% (inactive),–
CCOc1ccc(N(Cc2ccccc2)C(=O)c2nc(SCC)ncc2Cl)cc1,-9.15% (inactive),–
Cc1cccc(N2C(=O)CC(SC(N)=Nc3ccccc3)C2=O)c1 (centres undefined),1.99% (inactive),–
O=C(Nc1ccc(OCC(=O)N2CCOCC2)cc1)c1cc(F)c(F)cc1Cl,–,9.53 µM (active)
N#C/C=C1\Sc2ccccc2C(=O)N1CC(=O)N1CCN(S(=O)(=O)c2ccccc2)CC1,–,9.53 µM (active)
CCn1c(SCC(=O)N/N=C/c2ccccc2OCC(=O)O)nnc1-c1ccc(C(C)(C)C)cc1,–,26.9 µM (active)
O=C(CN(CC1CCCO1)C(=O)CNS(=O)(=O)c1ccc(F)cc1)NCc1ccco1 (centres undefined),-0.026% (inactive),–
O=C(Nc1ccc(Br)cc1)c1cc2nc(-c3ccccc3)cc(-c3ccccc3)n2n1,4.76% (inactive),–
O=C(NCc1ccccc1Cl)C1=Cc2cc(Br)ccc2OC1,2.86% (inactive),–
N=C1/C(=C/c2cccn2-c2cccc([N+](=O)[O-])c2)C(=O)N=C2SC=CN12,4.38% (inactive),–
CCOc1ccc(C(CCc2ccccc2)NC(=O)c2ccc(OC)c(OC)c2)cc1OCC (centres undefined),-1.05% (inactive),–
COc1ccc(C(=O)C2CCCN(S(=O)(=O)c3cccc(C)c3)C2)c(C)c1 (centres undefined),5.75% (inactive),–
COc1ccc(C(=O)c2oc3ccccc3c2NC(=O)COc2cccc(C)c2)cc1,-3.19% (inactive),–
O=C1C2C3C=CC(C4CC34)C2C(=O)N1/N=C/c1ccc(-c2ccccc2[N+](=O)[O-])o1 (centres undefined),–,10.7 µM (active)
CCN(CC)CCn1c2c(c(SCC(=O)Nc3nc4ccccc4s3)nc1=O)CCCC2,-1.18% (inactive),–
Cc1ccc(N(CC(=O)NCc2ccc(Cl)cc2)S(=O)(=O)N(C)C)cc1,-13.2% (inactive),–
Cc1c(C(=O)NC2CCCCC2)oc2ccccc12,–,15.1 µM (active)
Cc1cc2c(=O)n(C)c(SCC(=O)c3cc4ccccc4o3)nc2s1,4.57% [at 2.3 µM] (inactive),–
